The full data set covers some 8,800 targets. This sample favours those with a hit. About 0.5% of all pairs of compound and target were hits. Values without a mark were called inactive.
How the values were obtained:
Assay in all cases: log2 fold change, soluble protein after heating vs DMSO (PISA); higher = thermal stabilisation; K562 lysate, 10 uM; active = over 0.2 and 3.5 SD of the protein, either way, in both replicates (recomputed)
alvocidib = compound: CN1CC[C@H](c2c(O)cc(O)c3c(=O)cc(-c4ccccc4Cl)oc23)[C@H](O)C1 [alvocidib]
Method in brief: (§1)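 Quantification was by TMTpro 16plex LC-MS/MS with equalised channel sums, applied to the supernatant after 21,000xg for 90 min. Samples were crude K562 extract at 1 mg/mL protein in PBS pH 7.4 with 1 mM MgCl2, treated with 10 μM compound for 30 min, heated for 3 min across 48°C-58°C, pooled and brought to 0.5% NP-40 at 4°C. Values are log-two fold changes in thermal stability relative to solvent controls, from duplicates.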

Tubastatin A = compound: CN1CCc2c(c3ccccc3n2Cc2ccc(C(=O)NO)cc2)C1 [Tubastatin A]
Method in brief: as §1

[1] = compound: CNC(=O)C1=CC=CC=C1NC2=NC(=NC=C2Cl)NC3=C(C=C(C=C3)N4CCOCC4)OC
Method in brief: as §1

defactinib = compound: CNC(=O)c1ccc(Nc2ncc(C(F)(F)F)c(NCc3nccnc3N(C)S(C)(=O)=O)n2)cc1 [defactinib]
Method in brief: as §1

[2] = compound: CNc1nc(-c2ccc3c(N)n[nH]c3c2)cc(N2C[C@@H](C(=O)NC3CCCCC3)CC[C@H]2C)n1
Method in brief: as §1

encorafenib = compound: COC(=O)N[C@@H](C)CNc1nccc(-c2cn(C(C)C)nc2-c2cc(Cl)cc(NS(C)(=O)=O)c2F)n1 [encorafenib]
Method in brief: as §1

[3] = compound: COC(=O)[C@H](CCSC)NC(=O)C1=C(C=C(C=C1)NC[C@H](CS)N)C2=CC=CC=C2
Method in brief: as §1

alisertib = compound: COc1cc(Nc2ncc3c(n2)-c2ccc(Cl)cc2C(c2c(F)cccc2OC)=NC3)ccc1C(=O)O [alisertib]
Method in brief: as §1

[4] = compound: COc1cc2nc(-c3cc(F)ccc3O)nc(N[C@@H]3CNC[C@H]3C(C)(C)O)c2cc1OC
Method in brief: as §1

gefitinib = compound: COc1cc2ncnc(Nc3ccc(F)c(Cl)c3)c2cc1OCCCN1CCOCC1 [gefitinib]
Method in brief: as §1

lapatinib = compound: CS(=O)(=O)CCNCc1ccc(-c2ccc3ncnc(Nc4ccc(OCc5cccc(F)c5)c(Cl)c4)c3c2)o1 [lapatinib]
Method in brief: as §1

pictilisib = compound: CS(=O)(=O)N1CCN(Cc2cc3nc(-c4cccc5[nH]ncc45)nc(N4CCOCC4)c3s2)CC1 [pictilisib]
Method in brief: as §1

crizotinib = compound: C[C@@H](Oc1cc(-c2cnn(C3CCNCC3)c2)cnc1N)c1c(Cl)ccc(F)c1Cl [crizotinib]
Method in brief: as §1

[5] = compound: C[C@H](C1=CC=C(C=C1)C(=O)NC2=C3C=CNC3=NC=C2)N
Method in brief: as §1

duvelisib = compound: C[C@H](Nc1ncnc2nc[nH]c12)c1cc2cccc(Cl)c2c(=O)n1-c1ccccc1 [duvelisib]
Method in brief: as §1

gandotinib = compound: Cc1cc(Nc2cc(CN3CCOCC3)c3nc(C)c(Cc4ccc(Cl)cc4F)n3n2)n[nH]1 [gandotinib]
Method in brief: as §1

tozasertib = compound: Cc1cc(Nc2cc(N3CCN(C)CC3)nc(Sc3ccc(NC(=O)C4CC4)cc3)n2)n[nH]1 [tozasertib]
Method in brief: as §1

doramapimod = compound: Cc1ccc(-n2nc(C(C)(C)C)cc2NC(=O)Nc2ccc(OCCN3CCOCC3)c3ccccc23)cc1 [doramapimod]
Method in brief: as §1

bafetinib = compound: Cc1ccc(NC(=O)c2ccc(CN3CC[C@H](N(C)C)C3)c(C(F)(F)F)c2)cc1Nc1nccc(-c2cncnc2)n1 [bafetinib]
Method in brief: as §1

[6] = compound: Cc1cccc(CC(=O)N2CCc3c2ccc(-c2cn(C)c4ncnc(N)c24)c3F)n1
Method in brief: as §1

Sequence of UniProt P22830 (P22830 whole entry, looked up): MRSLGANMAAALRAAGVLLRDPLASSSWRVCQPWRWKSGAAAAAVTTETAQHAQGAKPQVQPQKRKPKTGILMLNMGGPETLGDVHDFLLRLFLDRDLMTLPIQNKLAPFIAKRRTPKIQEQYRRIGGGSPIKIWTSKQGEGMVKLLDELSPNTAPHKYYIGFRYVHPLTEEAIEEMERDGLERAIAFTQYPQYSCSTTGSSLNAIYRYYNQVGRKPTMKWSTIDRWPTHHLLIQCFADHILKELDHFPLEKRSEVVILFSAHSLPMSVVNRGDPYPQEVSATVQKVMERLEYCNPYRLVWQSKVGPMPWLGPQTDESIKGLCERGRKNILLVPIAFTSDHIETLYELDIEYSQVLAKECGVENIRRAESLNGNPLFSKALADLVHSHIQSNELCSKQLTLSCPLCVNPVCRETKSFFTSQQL
Sequence of UniProt P06733 (P06733 whole entry, looked up): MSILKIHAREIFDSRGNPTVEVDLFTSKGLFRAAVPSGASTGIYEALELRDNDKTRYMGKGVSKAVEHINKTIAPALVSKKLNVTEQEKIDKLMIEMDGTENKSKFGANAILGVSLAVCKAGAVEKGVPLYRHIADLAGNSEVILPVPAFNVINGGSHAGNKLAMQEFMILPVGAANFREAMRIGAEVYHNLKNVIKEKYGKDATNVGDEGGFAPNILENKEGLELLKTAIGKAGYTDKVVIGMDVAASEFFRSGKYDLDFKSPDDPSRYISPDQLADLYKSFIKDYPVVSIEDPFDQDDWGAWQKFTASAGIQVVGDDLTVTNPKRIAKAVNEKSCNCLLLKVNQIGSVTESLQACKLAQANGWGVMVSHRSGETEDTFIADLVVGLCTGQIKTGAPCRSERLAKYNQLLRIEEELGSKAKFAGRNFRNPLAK
Sequence of UniProt O95208 (O95208 whole entry, looked up): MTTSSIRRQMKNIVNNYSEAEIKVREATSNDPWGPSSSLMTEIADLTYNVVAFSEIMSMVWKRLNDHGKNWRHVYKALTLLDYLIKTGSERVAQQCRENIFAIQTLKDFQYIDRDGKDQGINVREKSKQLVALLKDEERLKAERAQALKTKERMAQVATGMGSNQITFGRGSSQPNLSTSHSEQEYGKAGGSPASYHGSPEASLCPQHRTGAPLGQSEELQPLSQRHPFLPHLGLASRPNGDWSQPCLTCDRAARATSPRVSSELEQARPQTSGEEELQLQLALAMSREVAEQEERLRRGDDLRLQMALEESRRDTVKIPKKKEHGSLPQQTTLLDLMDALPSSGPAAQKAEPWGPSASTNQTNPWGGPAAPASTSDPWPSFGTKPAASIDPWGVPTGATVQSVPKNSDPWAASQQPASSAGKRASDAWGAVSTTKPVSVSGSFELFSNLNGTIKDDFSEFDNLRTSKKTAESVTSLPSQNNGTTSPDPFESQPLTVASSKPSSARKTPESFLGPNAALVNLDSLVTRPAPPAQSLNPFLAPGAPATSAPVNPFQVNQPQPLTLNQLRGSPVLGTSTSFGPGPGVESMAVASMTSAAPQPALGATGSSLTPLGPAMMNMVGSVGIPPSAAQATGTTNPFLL
Sequence of UniProt P41567 (P41567 whole entry, looked up): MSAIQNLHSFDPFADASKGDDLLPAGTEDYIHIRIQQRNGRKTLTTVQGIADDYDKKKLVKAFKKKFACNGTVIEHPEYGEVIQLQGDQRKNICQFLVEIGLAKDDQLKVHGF
Sequence of UniProt Q56P03 (Q56P03 whole entry, looked up): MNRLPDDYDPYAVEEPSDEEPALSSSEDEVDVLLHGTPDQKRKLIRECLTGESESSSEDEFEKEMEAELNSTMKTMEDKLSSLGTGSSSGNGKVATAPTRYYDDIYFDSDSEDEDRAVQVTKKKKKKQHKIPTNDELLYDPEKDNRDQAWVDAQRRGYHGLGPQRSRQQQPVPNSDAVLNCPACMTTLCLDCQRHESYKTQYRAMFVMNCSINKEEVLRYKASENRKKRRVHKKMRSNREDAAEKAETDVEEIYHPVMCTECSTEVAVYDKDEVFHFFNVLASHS
Sequence of UniProt O60645 (O60645 whole entry, looked up): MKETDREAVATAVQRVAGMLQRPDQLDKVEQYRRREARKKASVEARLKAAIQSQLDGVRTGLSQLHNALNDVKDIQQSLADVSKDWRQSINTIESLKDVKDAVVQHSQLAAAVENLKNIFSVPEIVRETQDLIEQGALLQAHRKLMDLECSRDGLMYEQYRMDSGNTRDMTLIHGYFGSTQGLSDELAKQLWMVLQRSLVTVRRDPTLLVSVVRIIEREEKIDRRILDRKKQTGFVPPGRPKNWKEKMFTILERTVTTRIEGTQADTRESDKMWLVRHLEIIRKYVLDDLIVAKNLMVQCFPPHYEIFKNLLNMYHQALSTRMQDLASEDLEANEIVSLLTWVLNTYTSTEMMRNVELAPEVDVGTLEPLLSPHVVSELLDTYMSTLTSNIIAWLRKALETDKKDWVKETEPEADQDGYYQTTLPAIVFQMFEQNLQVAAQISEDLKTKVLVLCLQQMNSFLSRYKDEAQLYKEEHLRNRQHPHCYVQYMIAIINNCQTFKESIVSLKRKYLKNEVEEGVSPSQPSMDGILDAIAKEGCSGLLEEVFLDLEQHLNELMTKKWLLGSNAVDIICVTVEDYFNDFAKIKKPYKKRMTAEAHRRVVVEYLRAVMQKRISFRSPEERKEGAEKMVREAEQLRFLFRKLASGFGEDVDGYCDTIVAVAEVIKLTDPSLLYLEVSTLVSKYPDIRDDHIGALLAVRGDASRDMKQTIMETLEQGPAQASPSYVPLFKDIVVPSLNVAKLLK
Sequence of UniProt Q8TB52 (Q8TB52 whole entry, looked up): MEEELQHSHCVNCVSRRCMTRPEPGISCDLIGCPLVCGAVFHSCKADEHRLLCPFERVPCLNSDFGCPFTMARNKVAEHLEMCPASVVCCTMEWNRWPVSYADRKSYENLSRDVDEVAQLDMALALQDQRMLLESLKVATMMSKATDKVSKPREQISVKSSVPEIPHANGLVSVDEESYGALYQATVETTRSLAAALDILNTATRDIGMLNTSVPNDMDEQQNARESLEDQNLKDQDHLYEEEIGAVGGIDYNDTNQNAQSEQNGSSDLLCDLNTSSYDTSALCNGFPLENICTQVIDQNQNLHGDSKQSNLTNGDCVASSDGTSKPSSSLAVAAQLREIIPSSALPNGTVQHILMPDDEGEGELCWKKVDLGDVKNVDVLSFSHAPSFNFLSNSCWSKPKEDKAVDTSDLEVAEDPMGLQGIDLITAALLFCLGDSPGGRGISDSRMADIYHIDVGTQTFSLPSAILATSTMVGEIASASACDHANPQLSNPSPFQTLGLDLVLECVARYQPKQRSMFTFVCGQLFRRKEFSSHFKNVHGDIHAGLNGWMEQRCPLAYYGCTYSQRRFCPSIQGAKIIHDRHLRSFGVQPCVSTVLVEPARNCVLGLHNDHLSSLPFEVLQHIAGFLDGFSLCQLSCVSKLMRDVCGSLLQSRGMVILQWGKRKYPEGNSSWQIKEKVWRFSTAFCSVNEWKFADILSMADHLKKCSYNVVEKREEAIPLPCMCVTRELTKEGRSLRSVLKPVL
Sequence of UniProt A6NHQ2 (A6NHQ2 whole entry, looked up): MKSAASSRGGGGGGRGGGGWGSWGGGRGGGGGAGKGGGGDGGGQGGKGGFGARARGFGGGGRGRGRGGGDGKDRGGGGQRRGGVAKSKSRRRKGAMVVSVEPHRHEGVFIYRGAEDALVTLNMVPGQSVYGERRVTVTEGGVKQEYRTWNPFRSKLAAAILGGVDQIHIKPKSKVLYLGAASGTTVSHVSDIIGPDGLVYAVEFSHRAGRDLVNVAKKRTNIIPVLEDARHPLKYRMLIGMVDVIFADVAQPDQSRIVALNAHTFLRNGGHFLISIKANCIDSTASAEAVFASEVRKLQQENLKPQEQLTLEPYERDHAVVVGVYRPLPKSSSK
Sequence of UniProt Q6Y7W6 (Q6Y7W6 whole entry, looked up): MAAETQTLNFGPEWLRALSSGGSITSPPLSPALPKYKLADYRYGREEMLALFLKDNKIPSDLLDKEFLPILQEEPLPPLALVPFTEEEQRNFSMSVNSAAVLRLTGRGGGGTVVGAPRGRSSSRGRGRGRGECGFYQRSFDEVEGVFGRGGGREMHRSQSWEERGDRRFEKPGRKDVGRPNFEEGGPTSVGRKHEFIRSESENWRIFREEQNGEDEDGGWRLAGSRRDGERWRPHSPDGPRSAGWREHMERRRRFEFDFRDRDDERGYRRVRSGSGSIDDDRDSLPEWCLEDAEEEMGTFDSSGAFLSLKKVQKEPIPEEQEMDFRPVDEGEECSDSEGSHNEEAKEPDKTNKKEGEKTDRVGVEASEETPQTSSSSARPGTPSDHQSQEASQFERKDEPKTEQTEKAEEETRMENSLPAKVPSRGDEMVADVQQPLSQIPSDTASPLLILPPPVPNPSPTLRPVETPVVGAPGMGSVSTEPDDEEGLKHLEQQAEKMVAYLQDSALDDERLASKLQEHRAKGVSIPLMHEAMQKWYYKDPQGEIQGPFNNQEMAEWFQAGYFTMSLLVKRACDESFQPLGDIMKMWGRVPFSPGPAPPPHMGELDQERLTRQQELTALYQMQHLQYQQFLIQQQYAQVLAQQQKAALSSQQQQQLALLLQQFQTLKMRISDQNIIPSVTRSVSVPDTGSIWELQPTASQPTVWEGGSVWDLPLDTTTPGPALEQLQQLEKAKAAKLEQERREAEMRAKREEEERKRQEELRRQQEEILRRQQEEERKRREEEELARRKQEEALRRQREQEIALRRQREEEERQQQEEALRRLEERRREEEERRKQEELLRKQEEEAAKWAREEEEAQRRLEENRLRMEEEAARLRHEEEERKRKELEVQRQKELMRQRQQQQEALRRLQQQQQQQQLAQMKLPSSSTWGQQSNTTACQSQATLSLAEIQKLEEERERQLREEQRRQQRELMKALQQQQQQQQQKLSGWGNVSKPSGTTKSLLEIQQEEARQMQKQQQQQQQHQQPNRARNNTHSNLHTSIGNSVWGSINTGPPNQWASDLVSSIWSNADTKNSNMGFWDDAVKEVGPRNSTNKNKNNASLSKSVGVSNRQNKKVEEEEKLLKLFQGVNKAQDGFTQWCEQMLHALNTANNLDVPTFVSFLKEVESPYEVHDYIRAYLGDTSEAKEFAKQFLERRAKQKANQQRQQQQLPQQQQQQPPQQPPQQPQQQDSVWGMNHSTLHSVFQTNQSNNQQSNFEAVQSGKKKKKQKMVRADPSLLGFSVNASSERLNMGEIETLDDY

| Target | log2 fold change (alvocidib) | log2 fold change (Tubastatin A) | log2 fold change [1] | log2 fold change (defactinib) | log2 fold change [2] | log2 fold change (encorafenib) | log2 fold change [3] | log2 fold change (alisertib) | log2 fold change [4] | log2 fold change (gefitinib) | log2 fold change (lapatinib) | log2 fold change (pictilisib) | log2 fold change (crizotinib) | log2 fold change [5] | log2 fold change (duvelisib) | log2 fold change (gandotinib) | log2 fold change (tozasertib) | log2 fold change (doramapimod) | log2 fold change (bafetinib) | log2 fold change [6] |
| --- | --- | --- | --- | --- | --- | --- | --- | --- | --- | --- | --- | --- | --- | --- | --- | --- | --- | --- | --- | --- |
| FIG4 (UniProt Q92562) | -0.106 | 0.012 | -0.004 | -0.039 | -0.016 | 0.064 | 0.037 | -0.145 | 0.079 | 0.148 | -0.065 | 0.12 | -0.016 | 0.039 | -0.023 | -0.099 | -0.112 | -0.067 | -0.09 | 0.058 |
| FARSB (UniProt Q9NSD9) | 0.003 | -0.056 | -0.012 | -0.014 | -0.012 | -0.029 | 0.067 | 0.002 | 0.005 | -0.013 | 0.003 | -0.014 | -0.033 | 0.007 | 0.021 | -0.053 | -0.014 | 0.033 | -0.005 | -0.001 |
| ENO1 isoform 2 (UniProt P06733) | -0.174 | 0.085 | -0.13 | -0.001 | 0.009 | 0.033 | -0.033 | 0.022 | -0.004 | -0.015 | 0.005 | -0.012 | -0.019 | -0.285 (active) | 0.049 | 0.153 | 0.026 | -0.019 | 0.07 | 0.222 |
| GEMIN5 (UniProt Q8TEQ6) | 0.023 | -0.21 | 0.027 | 0.031 | -0.007 | 0.011 | 0.057 | 0.014 | -0.019 | -0.032 | -0.025 | -0.006 | -0.069 | -0.029 | 0.001 | -0.087 | 0.009 | 0.012 | -0.053 | 0.017 |
| EXOC3 (UniProt O60645) | 0.011 | -0.063 | 0.009 | 0.031 | -0.037 | 0.001 | 0.07 | 0.032 | -0.023 | -0.001 | -0.037 | -0.033 | -0.133 | 0.016 | -0.039 | -0.098 | 0.019 | 0.041 | -0.094 | 0.019 |
| EPN2 (UniProt O95208) | -0.079 | -0.008 | 0.001 | 0.005 | 0.009 | 0.016 | -0.051 | 0.002 | 0.03 | -0.014 | -0.007 | -0.037 | -0.009 | -0.407 (active) | 0.055 | 0.165 | -0.036 | 0.065 | -0.027 | 0.093 |
| FBXO30 (UniProt Q8TB52) | 0.066 | -0.106 | 0.03 | 0.042 | -0.091 | 0.036 | 0.1 | -0.014 | -0.006 | 0.029 | -0.015 | -0.03 | -0.013 | 0.187 | 0.024 | -0.072 | -0.021 | 0.045 | 0.032 | -0.117 |
| EAPP (UniProt Q56P03) | 0.048 | -0.025 | 0.078 | -0.017 | 0.107 | -0.014 | -0.053 | -0.042 | 0.017 | -0.03 | -0.033 | 0.058 | 0 | 0.03 | 0.03 | -0.157 | -0.09 | -0.058 | 0.109 | 0.128 |
| ENO1, A0A2R8YEM5 | -0.256 | 0.104 | 0.021 | 0.043 | 0.002 | 0.031 | -0.035 | 0.006 | -0.001 | 0.035 | -0.016 | -0.037 | 0.017 | -0.469 (active) | 0 | 0.185 | 0.001 | -0.006 | 0.036 | 0.244 (active) |
| FECH isoform 2 (UniProt P22830) | 0.028 | -0.123 | 0.485 | -0.056 | 0.664 | -0.064 | -0.091 | -0.191 | 0.225 | 0.503 | -0.099 | 0.64 | 0.027 | -0.12 | -0.022 | 0.418 | 0 | -0.015 | 0.557 | -0.036 |
| GAMT (UniProt Q14353) | 0.025 | -0.059 | 0.055 | 0.068 | 0.038 | -0.028 | 0.039 | 0.018 | -0.021 | -0.035 | 0.02 | -0.028 | 0 | 0.02 | 0.082 | 0.002 | -0.02 | 0.09 | 0.062 | -0.046 |
| EIF1 (UniProt P41567) | -0.033 | 0.084 | -0.039 | -0.013 | -0.02 | -0.017 | -0.032 | -0.006 | 0.005 | -0.247 (active) | 0.053 | 0.016 | 0.002 | -0.051 | 0.044 | 0.068 | -0.008 | -0.092 | 0.052 | 0.021 |
| EFCAB14 (UniProt O75071) | -0.056 | 0.077 | 0.01 | -0.007 | -0.058 | 0.038 | -0.086 | 0.063 | 0.012 | -0.131 | -0.051 | -0.058 | 0.006 | 0.037 | 0.022 | 0.064 | 0.086 | 0.011 | -0.002 | -0.084 |
| GIGYF2 (UniProt Q6Y7W6) | -0.028 | -0.164 | 0.052 | 0.017 | 0.019 | 0.092 | -0.063 | 0.028 | 0.013 | 0.005 | 0.013 | 0.057 | 0.024 | 0.03 | -0.033 | 0.05 | -0.006 | -0.086 | -0.043 | -0.009 |
| FBLL1 (UniProt A6NHQ2) | -0.009 | -0.049 | -0.036 | 0.047 | 0.081 | 0.042 | 0.056 | 0.012 | 0.005 | 0.035 | 0.014 | -0.076 | -0.041 | -0.277 (active) | 0.059 | 0.028 | 0.047 | -0.013 | -0.075 | 0.053 |
| FTSJ1 (UniProt Q9UET6) | 0.003 | -0.038 | 0.049 | -0.021 | -0.016 | -0.025 | 0.089 | 0.004 | 0.005 | -0.001 | 0.01 | -0.002 | -0.051 | 0.051 | -0.009 | -0.088 | -0.064 | 0.03 | 0.041 | -0.052 |
